# Inconclusive results are not listed. The source made the active and inactive calls. Calls follow the shape of the dose curve; as a rule, active = well fitted curve in the direction sought with a large enough effect; inconclusive = small, poorly fitted or top-dose-only effect, or another doubt; inactive = no such curve, though single readings can be large; an effect the other way counts as inactive or inconclusive.
# Tests used:
# [1] = Quantitative High-Throughput drug screen in 47 multiple myeloma cell lines against the NCATS MIPE library collection: H1112_PLB cell viability assay (AID 1918967; also: nearly all actives have a fitted effect of over 30% in size; also: potency is read from the fitted curve at half-maximal effect)
# Procedure, shortened: (§1)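 Relative luminescence from CellTiter-Glo served as the viability signal, referenced to DMSO-treated (100%) and cell-free medium (0%) controls. Treatment lasted 48 hours at 37C with 500 cells per well.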
# [2] = Quantitative High-Throughput drug screen in 47 multiple myeloma cell lines against the NCATS MIPE library collection: KMS27_JCRB cell viability assay (AID 1918970); also: nearly all actives have a fitted effect of over 30% in size; also: potency is read from the fitted curve at half-maximal effect
# Procedure, shortened: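 Each line is seeded at 500 cells per well and treated with library compounds for 48 hours under 37 °C, 5% CO2. CellTiter-Glo is then added for 5 min at room temperature before median relative luminescence is recorded.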
# [3] = Quantitative High-Throughput drug screen in 47 multiple myeloma cell lines against the NCATS MIPE library collection: KMS12BM_JCRB cell viability assay (AID 1918971); also: nearly all actives have a fitted effect of over 35% in size; also: potency is read from the fitted curve at half-maximal effect
# Procedure, shortened: (§2)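 qHTS of the MIPE 4.0 collection: 500 myeloma cells/well, 48 h drug exposure at 37C in 5% CO2, then CellTiter-Glo for 5 min at room temperature before luminescence reading.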
# [4] = Quantitative High-Throughput drug screen in 47 multiple myeloma cell lines against the NCATS MIPE library collection: KMS12PE_JCRB cell viability assay (AID 1918972); also: nearly all actives have a fitted effect of over 30% in size; also: potency is read from the fitted curve at half-maximal effect
# Procedure, shortened: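 CellTiter-Glo ATP luminescence gave viability after 48 h compound treatment at 37C of 500 multiple myeloma cells per well. Normalisation used DMSO-only wells as 100% and media-only wells as 0% viability; primary qHTS of approved and investigational drugs.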
# [5] = Quantitative High-Throughput drug screen in 47 multiple myeloma cell lines against the NCATS MIPE library collection: KMS20_JCRB cell viability assay (AID 1918973); also: nearly all actives have a fitted effect of over 45% in size
# Procedure, shortened: as §1
# [6] = Quantitative High-Throughput drug screen in 47 multiple myeloma cell lines against the NCATS MIPE library collection: KMS26_JCRB cell viability assay (AID 1918975); also: nearly all actives have a fitted effect of over 45% in size; also: potency is read from the fitted curve at half-maximal effect
# Procedure, shortened: as §2
# [7] = Quantitative High-Throughput drug screen in 47 multiple myeloma cell lines against the NCATS MIPE library collection: MOLP8_DSMZ cell viability assay (AID 1918977); also: nearly all actives have a fitted effect of over 45% in size; also: potency is read from the fitted curve at half-maximal effect
# Procedure, shortened: (§3)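 ATP-based CellTiter-Glo luminescence after 48 h drug exposure (37 °C, 5% CO2) of 500 myeloma cells per well. DMSO-only wells set 100% viability, media-only wells 0%; MIPE 4.0 library added by pin tool.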
# [8] = Quantitative High-Throughput drug screen in 47 multiple myeloma cell lines against the NCATS MIPE library collection: NCIH929_DSMZ cell viability assay (AID 1918978); also: nearly all actives have a fitted effect of over 35% in size; also: potency is read from the fitted curve at half-maximal effect
# Procedure, shortened: as §3
# [9] = Quantitative High-Throughput drug screen in 47 multiple myeloma cell lines against the NCATS MIPE library collection: OCIMY1_PLB cell viability assay (AID 1918979); also: nearly all actives have a fitted effect of over 35% in size; also: potency is read from the fitted curve at half-maximal effect
# Procedure, shortened: as §3
# [10] = Quantitative High-Throughput drug screen in 47 multiple myeloma cell lines against the NCATS MIPE library collection: MM1S_ATCC cell viability assay (AID 1918980); also: nearly all actives have a fitted effect of over 45% in size; also: potency is read from the fitted curve at half-maximal effect
# Procedure, shortened: as §3
# [11] = Quantitative High-Throughput drug screen in 47 multiple myeloma cell lines against the NCATS MIPE library collection: KMS28PE_JCRB cell viability assay (AID 1918983); also: nearly all actives have a fitted effect of over 35% in size; also: potency is read from the fitted curve at half-maximal effect
# Procedure, shortened: as §3
# [12] = Quantitative High-Throughput drug screen in 47 multiple myeloma cell lines against the NCATS MIPE library collection: L363_DSMZ cell viability assay (AID 1918984); also: nearly all actives have a fitted effect of over 40% in size; also: potency is read from the fitted curve at half-maximal effect
# Procedure, shortened: as §3
# [13] = Quantitative High-Throughput drug screen in 47 multiple myeloma cell lines against the NCATS MIPE library collection: KMS34_JCRB cell viability assay (AID 1918985); also: nearly all actives have a fitted effect of over 40% in size; also: potency is read from the fitted curve at half-maximal effect
# Procedure, shortened: as §3
# [14] = Quantitative High-Throughput drug screen in 47 multiple myeloma cell lines against the NCATS MIPE library collection: OCIMY7_PLB cell viability assay (AID 1918987); conditions: OCI-MY7 myeloma viability, CellTiter-Glo ATP, 48 h; viability (% of DMSO): at 45.8 µM (top of the series); also: potency is read from the fitted curve at half-maximal effect; nearly all actives have a fitted effect of over 65% in size
# Procedure, shortened: as §3
# [15] = Quantitative High-Throughput drug screen in 47 multiple myeloma cell lines against the NCATS MIPE library collection: OCIMY5_PLB cell viability assay (AID 1918988); also: nearly all actives have a fitted effect of over 65% in size; also: potency is read from the fitted curve at half-maximal effect
# Procedure, shortened: as §3
# [16] = Quantitative High-Throughput drug screen in 47 multiple myeloma cell lines against the NCATS MIPE library collection: MMM1_PLB cell viability assay (AID 1918976)
# Procedure, shortened: as §3
# [17] = Quantitative High-Throughput drug screen in 47 multiple myeloma cell lines against the NCATS MIPE library collection: MM1R_ATCC cell viability assay (AID 1918981); also: nearly all actives have a fitted effect of over 35% in size; also: potency is read from the fitted curve at half-maximal effect
# Procedure, shortened: as §3
# [18] = Quantitative High-Throughput drug screen in 47 multiple myeloma cell lines against the NCATS MIPE library collection: KMS21BM_JCRB cell viability assay (AID 1918974); conditions: ATP luminescence, 48 h; viability: at 45.8 µM (top of the series) unless noted; also: potency is read from the fitted curve at half-maximal effect
# Procedure, shortened: as §1
# [19] = Quantitative High-Throughput drug screen in 47 multiple myeloma cell lines against the NCATS MIPE library collection: Karpas25_ECACC cell viability assay (AID 1918968)
# Procedure, shortened: as §1
# [20] = Quantitative High-Throughput drug screen in 47 multiple myeloma cell lines against the NCATS MIPE library collection: LP1_DSMZ cell viability assay (AID 1918982)
# Procedure, shortened: as §3
structure (smiles),measurement,setting,value
CC(C)(C)OC(=O)N[C@H]1CCCCCC=C[C@@H]2C[C@@]2(C(=O)NS(=O)(=O)C2CC2)NC(=O)[C@@H]2C[C@@H](OC(=O)N3Cc4cccc(F)c4C3)CN2C1=O,Potency,[1],inactive
same,Potency,[2],inactive
same,Potency,[3],inactive
same,Potency,[4],13.2 µM (active)
same,Potency,[5],inactive
same,Potency,[6],inactive
same,Potency,[7],inactive
same,Potency,[8],inactive
same,Potency,[9],inactive
same,Potency,[10],inactive
same,Potency,[11],inactive
same,Potency,[12],inactive
same,Potency,[13],inactive
CC(C)(C)NC(=O)Nc1cccc(Nc2ncc(F)c(NC(C)(C)CO)n2)c1,Potency,[1],inactive
same,Potency,[3],inactive
same,Potency,[4],3.32 µM (active)
same,Potency,[7],inactive
same,Potency,[8],inactive
same,Potency,[11],inactive
same,Potency,[14],2.35 µM (active)
same,Potency,[15],3.72 µM (active)
CC[C@@H]1C=C(C)C[C@H](C)C[C@H](OC)[C@H]2O[C@@](O)(C(=O)C(=O)N3CCCC[C@@H]3C(=O)O[C@H](C(C)=C[C@@H]3CC[C@H](Cl)[C@H](OC)C3)[C@H](C)[C@@H](O)CC1=O)[C@H](C)C[C@H]2OC,Potency,[1],18.7 µM (active)
same,Potency,[2],8.33 µM (active)
same,Potency,[4],7.43 µM (active)
same,Potency,[16],11.8 µM (active)
same,Potency,[10],14.8 µM (active)
same,Potency,[11],16.6 µM (active)
same,Potency,[12],10.5 µM (active)
same,Potency,[13],16.6 µM (active)
same,Potency,[14],10.5 µM (active)
same,Potency,[15],16.6 µM (active)
COC(=O)C1=CO[C@@H](O)[C@@H]2C(CO)=CC[C@@H]12,Potency,[1],inactive
same,Potency,[7],23.5 µM (active)
same,Potency,[17],18.7 µM (active)
O=C(O)C=Cc1ccc(O)c(O)c1,Potency,[1],inactive
same,Potency,[2],16.6 µM (active)
same,Potency,[3],20.9 µM (active)
same,Potency,[18],13.2 µM (active)
same,Potency,[16],7.43 µM (active)
same,Potency,[7],20.9 µM (active)
same,Potency,[10],9.35 µM (active)
same,Potency,[17],23.5 µM (active)
same,Potency,[11],2.96 µM (active)
same,Potency,[12],16.6 µM (active)
same,Potency,[14],16.6 µM (active)
same,Potency,[15],18.7 µM (active)
CCc1ccc(C=C2SC(=S)NC2=O)cc1,Potency,[1],inactive
same,Potency,[7],inactive
same,Potency,[8],inactive
same,Potency,[9],inactive
same,Potency,[11],inactive
same,Potency,[15],inactive
CC(=O)Oc1cc2c(s1)CCN(C(C(=O)C1CC1)c1ccccc1F)C2 (stereo not drawn),Potency,[1],2.96 µM (active)
same,Potency,[19],1.87 µM (active)
same,Potency,[6],2.96 µM (active)
same,Potency,[16],1.48 µM (active)
same,Potency,[10],0.833 µM (active)
same,Potency,[11],2.64 µM (active)
same,Potency,[12],0.935 µM (active)
same,Potency,[14],0.935 µM (active)
same,Potency,[15],0.833 µM (active)
O=C(CCN1CCN(C(=O)OCc2cc(Cl)cc(Cl)c2)CC1)c1ccc2[nH]c(=O)oc2c1,Potency,[1],inactive
same,Potency,[3],inactive
same,Potency,[4],inactive
same,Potency,[16],10.5 µM (active)
same,Potency,[7],inactive
same,Potency,[8],inactive
same,Potency,[9],inactive
same,Potency,[10],13.2 µM (active)
same,Potency,[17],18.7 µM (active)
same,Potency,[11],inactive
same,Potency,[13],inactive
CC=C(C)C(=O)O[C@H]1C(C)=C[C@]23C(=O)[C@@H](C=C(CO)[C@@H](O)[C@]12O)[C@H]1[C@@H](C[C@H]3C)C1(C)C,Potency,[1],0.526 µM (active)
same,Potency,[2],9.35 µM (active)
same,Potency,[4],18.7 µM (active)
same,Potency,[18],8.33 µM (active)
same,Potency,[16],18.7 µM (active)
same,Potency,[17],18.7 µM (active)
same,Potency,[11],0.0372 µM (active)
same,Potency,[12],4.69 µM (active)
same,Potency,[13],20.9 µM (active)
same,Potency,[14],14.8 µM (active)
CC(C)(C)Cn1c(N)nc2ccc(-c3[nH]c(C(C)(C)C)nc3-c3ccc(F)cc3)nc21,Potency,[1],20.9 µM (active)
same,Potency,[2],inactive
same,Potency,[3],23.5 µM (active)
same,Potency,[4],inactive
same,Potency,[16],20.9 µM (active)
same,Potency,[7],7.43 µM (active)
same,Potency,[8],26.4 µM (active)
same,Potency,[10],16.6 µM (active)
same,Potency,[11],23.5 µM (active)
same,Potency,[12],inactive
same,Potency,[14],18.7 µM (active)
same,Potency,[15],16.6 µM (active)
c1ccc2c(-c3cnn4cc(-c5ccc(N6CCNCC6)cc5)cnc34)ccnc2c1,Potency,[1],3.32 µM (active)
same,Potency,[3],14.8 µM (active)
COc1ccc2c(Oc3ccc(NC(=O)c4c(C)n(CC(C)(C)O)n(-c5ccccc5)c4=O)cc3F)ccnc2c1,Potency,[1],20.9 µM (active)
same,Potency,[2],20.9 µM (active)
same,Potency,[3],33.2 µM (active)
same,Potency,[4],26.4 µM (active)
same,Potency,[6],inactive
same,Potency,[8],20.9 µM (active)
same,Potency,[14],16.6 µM (active)
same,Potency,[15],23.5 µM (active)
O=C(O)c1c(Cl)c(Cl)c(Cl)c(Cl)c1-c1c2cc(I)c(=O)c(I)c-2oc2c(I)c(O)c(I)cc12,Potency,[1],3.32 µM (active)
same,Potency,[19],7.43 µM (active)
same,Potency,[4],10.5 µM (active)
same,Potency,[8],6.62 µM (active)
same,Potency,[10],6.62 µM (active)
same,Potency,[17],13.2 µM (active)
same,Potency,[11],14.8 µM (active)
same,Potency,[15],13.2 µM (active)
CC1(C)CCC(CN2CCN(c3ccc(C(=O)NS(=O)(=O)c4ccc(NCC5CCOCC5)c([N+](=O)[O-])c4)c(Oc4cnc5[nH]ccc5c4)c3)CC2)=C(c2ccc(Cl)cc2)C1,Potency,[1],0.264 µM (active)
same,Potency,[2],0.118 µM (active)
same,Potency,[3],0.0526 µM (active)
same,Potency,[4],0.0833 µM (active)
same,Potency,[6],18.7 µM (active)
same,Potency,[16],0.166 µM (active)
same,Potency,[7],18.7 µM (active)
same,Potency,[8],23.5 µM (active)
same,Potency,[9],10.5 µM (active)
same,Potency,[10],23.5 µM (active)
same,Potency,[17],14.8 µM (active)
same,Potency,[20],18.7 µM (active)
same,Potency,[11],16.6 µM (active)
same,Potency,[13],16.6 µM (active)
same,Potency,[14],0.59 µM (active)
same,Potency,[15],0.0148 µM (active)
O=c1[nH]cnc2c1ncn2[C@H]1CC[C@@H](CO)O1,Potency,[1],inactive
same,Potency,[4],inactive
same,Potency,[6],inactive
same,Potency,[7],inactive
same,Potency,[8],inactive
same,Potency,[9],inactive
same,Potency,[10],11.8 µM (active)
same,Potency,[17],inactive
same,Potency,[12],inactive
same,Potency,[15],inactive

# Source: PubChem BioAssay (NCATS)
